From article PMC5540273 (PLoS ONE, 2017)

Legend:
Details in all cases: concentration: 1 μM, replicates: in singlicate; n = 1
ABL2 = system: ABL2
ACVR1B = system: ACVR1B
ACVR1 = system: ACVR1
ACVR2A = system: ACVR2A
ACVR2B = system: ACVR2B
ACVRL1 = system: ACVRL1
ADCK3 = system: T1, ADCK3
T1 construct: gene CABC1

ADCK4 = system: ADCK4
AKT1 = system: AKT1
AKT2 = system: AKT2
AKT3 = system: AKT3
ALK = system: ALK
AMPK-alpha1 = system: T2, AMPK-alpha1
T2 construct: gene PRKAA1

AMPK-alpha2 = system: T3, AMPK-alpha2
T3 construct: gene PRKAA2

ANKK1 = system: ANKK1
ARK5 = system: T4, ARK5
T4 construct: gene NUAK1

ASK1 = system: T5, ASK1
T5 construct: gene MAP3K5

ASK2 = system: T6, ASK2
T6 construct: gene MAP3K6

AURKA = system: AURKA
AURKB = system: AURKB
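Note: KINOMEscan kinase panel screen.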

Structure (SMILES) | %Inh (ABL2) | %Inh (ACVR1B) | %Inh (ACVR1) | %Inh (ACVR2A) | %Inh (ACVR2B) | %Inh (ACVRL1) | %Inh (ADCK3) | %Inh (ADCK4) | %Inh (AKT1) | %Inh (AKT2) | %Inh (AKT3) | %Inh (ALK) | %Inh (AMPK-alpha1) | %Inh (AMPK-alpha2) | %Inh (ANKK1) | %Inh (ARK5) | %Inh (ASK1) | %Inh (ASK2) | %Inh (AURKA) | %Inh (AURKB)
C[C@H]1CC[C@@H](C(=O)Nc2ccccc2)CN1c1cc(-c2ccc3c(N)n[nH]c3c2)nc(N)n1 [GSK2283293] | 15% | 0% | 0% | 0% | 0% | 0% | 11% | 40% | 0% | 6% | 0% | 30% | 0% | 13% | 11% | 1% | 0% | 5% | 0% | 6%
COc1ccc(Nc2nccc(N3CCC(NC(=O)Nc4ccc5c(c4)OCO5)C3)n2)cc1 (centres unmarked) [GSK1379745] | 18% | 0% | 1% | 0% | 5% | 0% | 17% | 41% | 0% | 7% | 0% | 20% | 24% | 24% | 2% | 9% | 9% | 5% | 6% | 13%
Cc1cc(N2CCC(NS(=O)(=O)c3ccc(F)cc3)CC2)nc(Nc2cccc(C#N)c2)n1.O=C(O)C(F)(F)F [GSK1653537] | 2% | 0% | 0% | 0% | 0% | 0% | 0% | 0% | 0% | 20% | 0% | 7% | 0% | 20% | 3% | 15% | 0% | 3% | 0% | 0%
CCc1nc(-c2cccc(N(C)S(=O)(=O)c3ccccc3)c2)c(-c2ccnc(Nc3ccc(N4CCN(C(C)=O)CC4)nc3)n2)s1 [GSK1645895] | 23% | 0% | 0% | 0% | 0% | 0% | 16% | 19% | 0% | 0% | 0% | 18% | 0% | 0% | 26% | 16% | 12% | 0% | 19% | 10%
NC(=O)c1sc(-n2cnc3ccccc32)cc1OCc1ccccc1F [GSK1024306] | 8% | 0% | 0% | 0% | 2% | 0% | 5% | 7% | 0% | 0% | 0% | 5% | 6% | 0% | 0% | 31% | 0% | 0% | 0% | 0%
Cl.O=S(=O)(c1cccc(F)c1)c1ccc(Nc2ncnc3cc(Br)sc23)cc1Cl [GSK306886] | 0% | 0% | 18% | 0% | 0% | 7% | 11% | 22% | 0% | 3% | 0% | 14% | 0% | 0% | 3% | 10% | 8% | 0% | 30% | 0%
Oc1ccc2ncnc(Nc3ccc(OCc4ccccc4)cc3)c2c1 [GI262866] | 7% | 0% | 0% | 0% | 9% | 0% | 0% | 0% | 0% | 9% | 0% | 21% | 4% | 0% | 0% | 15% | 0% | 7% | 0% | 21%
COc1ccc(-c2oc3ncnc(N)c3c2-c2ccc(OC)cc2)cc1 [SB-589132] | 20% | 0% | 21% | 0% | 0% | 12% | 12% | 55% | 0% | 0% | 0% | 32% | 0% | 10% | 0% | 13% | 11% | 7% | 0% | 30%
CS(=O)(=O)CCNCc1nc(-c2ccc3ncnc(Nc4ccc(OCc5cccc(F)c5)c(Cl)c4)c3c2)cs1.Cl [GW583340] | 0% | 0% | 0% | 0% | 0% | 0% | 1% | 20% | 0% | 0% | 0% | 0% | 0% | 0% | 0% | 11% | 11% | 0% | 5% | 0%
Cc1ccc(O)cc1Nc1cc(C(F)(F)F)nc2ccc(-c3ccncc3)cc12 [GW630823] | 14% | 0% | 11% | 0% | 0% | 0% | 10% | 0% | 5% | 1% | 0% | 0% | 0% | 0% | 0% | 0% | 30% | 0% | 0% | 0%
Cn1cc(-c2ccc3c(c2)CCN3C(=O)Cc2cccc(C(F)(F)F)c2)c2c(N)ncnc21 [GSK2606414] | 11% | 0% | 0% | 0% | 1% | 4% | 6% | 0% | 0% | 18% | 53% | 1% | 0% | 13% | 16% | 13% | 0% | 10% | 30% | 32%
Fc1cccc(COc2ccc(Nc3ncnc4nn5ccccc5c34)cc2Cl)c1 [GW689066] | 1% | 0% | 0% | 0% | 0% | 0% | 5% | 42% | 0% | 3% | 0% | 26% | 0% | 0% | 0% | 11% | 8% | 0% | 0% | 0%
COC(=O)c1c(-c2ccccc2)c2cc(Cl)ccc2c(=O)n1Cc1ccc(S(C)(=O)=O)cc1 | 18% | 0% | 0% | 0% | 0% | 0% | 17% | 0% | 9% | 3% | 0% | 8% | 7% | 0% | 0% | 19% | 6% | 6% | 4% | 12%
Clc1ccc(-c2cc(-c3c[nH]nc3-c3ccccn3)ccn2)cc1 [GW681251] | 15% | 44% | 12% | 33% | 52% | 0% | 13% | 4% | 27% | 0% | 0% | 19% | 2% | 0% | 0% | 4% | 0% | 0% | 4% | 8%
COC(=O)c1cccc(NC(=O)NCCNc2ccnc(Nc3ccc(F)cc3)n2)c1 [GSK1379883] | 1% | 0% | 6% | 0% | 0% | 0% | 15% | 48% | 0% | 0% | 0% | 32% | 0% | 18% | 1% | 0% | 0% | 0% | 21% | 0%
C[C@@H]1CCN(C(=O)CO)C[C@@H]1N(C)c1ncnc2[nH]ccc12 | 0% | 13% | 0% | 0% | 0% | 8% | 0% | 0% | 0% | 0% | 7% | 15% | 5% | 0% | 0% | 0% | 0% | 0% | 0% | 0%
CSc1ccc(NC2=C(c3ccccc3Cl)C(=O)NC2=O)cc1 [SB-342411] | 3% | 0% | 0% | 0% | 0% | 0% | 16% | 0% | 0% | 11% | 0% | 0% | 25% | 0% | 20% | 0% | 0% | 0% | 21% | 2%
CC(C)(C)c1ccc(-n2cnc3c(N)ncnc32)cc1 [SKF-97263] | 7% | 0% | 10% | 7% | 0% | 0% | 23% | 0% | 0% | 12% | 0% | 7% | 14% | 21% | 24% | 10% | 1% | 1% | 7% | 16%
Cn1ccc2ncnc(Oc3ccc(NC(=O)Nc4cccnc4)c(Cl)c3)c21 | 11% | 0% | 0% | 0% | 0% | 0% | 0% | 0% | 0% | 8% | 0% | 0% | 4% | 9% | 0% | 3% | 5% | 0% | 18% | 47%
